Among the data in PubChem BioAssay AID686979 (National Center for Advancing Translational Sciences (NCATS), 2013) are Potency values, retold here.

Hit rate of the full screen: of about 420,000 compounds, about 50,000 (12%) were called active. Another 26% or so got no clear call; they are omitted. Calls follow the shape of the dose curve; as a rule, active = well fitted inhibition curve with a large enough effect; inconclusive = small, poorly fitted or top-dose-only effect; inactive = flat fitted curve, though single readings scatter. Shown is part of a subset that was picked to be rich in actives. Where a call stands in place of a potency, no number is given.
Potency is read from the fitted curve at half-maximal effect.

This experiment can be described thus: qHTS for Inhibitors of human tyrosyl-DNA phosphodiesterase 1 (TDP1): qHTS in cells in presence of CPT. Also: nearly all actives have a fitted effect of over 55% in size. To be noted: chicken DT40 Tdp1-/-;hTDP1 cells + 20 nM CPT, ATP luminescence, 48 h; series mostly up to 46.2 µM. The method, boiled down:
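Cell growth measured by CellTiter-Glo luminescence after a minimum 48 h, 37 C compound exposure with 20 nM CPT in Tdp1-knockout DT40 cells stably expressing hTDP1, seeded 400/well; qHTS titration format.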
Background: qHTS replaces the single test concentration by a dilution series.
With `O=C(Cn1nnc(-c2ccccc2)n1)NCc1ccc2c(c1)OCO2`, the Potency entry was “inactive”.
As for `CC(C)(C)c1ccc(C(=O)N2CCC(C(=O)N3CCCCC3)CC2)cc1`, the entry is “inactive”; as for `Nc1nc2c(ncn2[C@@H]2O[C@H](CNS(=O)(=O)N3CCc4ccccc4C3)[C@@H](O)[C@H]2O)c(=O)[nH]1`, “inactive”.
In the case of `CC[C@]12c3[nH]c4cc(CCC(=O)N(C)C)ccc4c3CCN1C(=O)[C@@H](CC(=O)NCc1ccco1)C[C@@H]2C(=O)N1CCN(C(=O)c2ccco2)CC1`, the Potency entry was “inactive”.
As for `CC1(c2ccc3ccccc3c2)NC(=O)N(CC(N)=O)C1=O` (stereo not drawn), the entry is “inactive”; as for `CCCCCNC(=O)C1c2ccccc2Oc2ccccc21`, “inactive”; as for `O=C(Cc1ccccc1)Nc1c(Cl)ccc2nsnc12`, “inactive”.
Then `COc1ccc(NC(=O)CC2C(=O)NC3CCCCC3N2C(=O)c2ccc(F)cc2)cc1` (stereo not drawn), with “inactive”; and `Cc1c(OC(C)C(=O)NCC2CCC(C(=O)O)CC2)ccc2c1oc(=O)c1ccccc12` (stereo not drawn), with “inactive”; and `Cc1ccccc1OCC(=O)Nc1ccc(S(=O)(=O)N2CCOCC2)cc1`, with “inactive”.
Then `CS(=O)(=O)N1CCc2nc(-c3ccccc3)sc2C1`, with “inactive”; and `Cc1cc(C)cc(N)c1`, with “inactive”; and `CCOC(=O)Nc1ccc2c(c1)N(C(=O)CCCl)c1ccccc1[S@]2=O`, with 4.61 µM (active).
Turning to `Cc1cccc(OCC(=O)Nc2ccc(C(=O)O)cc2NC(=O)COc2cccc(C)c2)c1`, the Potency result is “inactive”.
As for `COc1ccc(CCn2cc3c(c2-c2ccc(Br)cc2)c(=O)n(C)c(=O)n3C)cc1OC`, the figure is 23.1 µM (active); as for `COc1cc(OC)c(C2=NOC(C(=O)Nc3c(C)n(C)n(-c4ccccc4)c3=O)C2)cc1Cl` (stereo not drawn), “inactive”; as for `CC(C)CCNC(=O)C(C)N(C(=O)Cn1nnc(-c2ccc(F)cc2)n1)C1CCCC1` (stereo not drawn), “inactive”.
Turning to `CCNC(=O)N(CC)C[C@H]1N[C@@](CC)(C(=O)OC)[C@H]2C(=O)N(Cc3ccccc3)C(=O)[C@@H]12`, the Potency result is “inactive”.
Then `CC(=O)c1ccc(S(=O)(=O)NCc2nnnn2-c2ccccc2)cc1`, with “inactive”; and `COc1ccc(C(=O)OCC(=O)NCC2CCCCC2)cc1S(=O)(=O)N1CCCc2ccccc21`, with “inactive”.
With `N#C/C=C/N1CCN(Cc2ccc3c(c2)OCO3)CC1`, the Potency result was “inactive”.
`COC(=O)c1ccc(NC(=O)CSc2nncc3ccc(OC)c(OC)c23)cc1`: the Potency entry was “inactive”.
Turning to `COc1ccc(C(=O)Nc2ccc(CN3CCOCC3)cc2)cc1`, the Potency result is “inactive”.
As for `O=C(OC1CC2CC1[C@H]1CCCCN1C2=O)N1CCOCC1` (stereo partly drawn), the entry is “inactive”.
Then `CCOC(=O)C1=C(CN2CCc3ccccc32)NC(=O)NC1c1cc(C)ccc1C` (stereo not drawn), with 17.8 µM (active); and `CC1CCN(C(=O)COC(=O)c2cc(S(=O)(=O)N3CCOCC3)ccc2Cl)CC1`, with “inactive”.
As for `COC(=O)c1sccc1NC(=O)c1cc(OC)c(OC)c(OC)c1`, the entry is “inactive”; as for `O=C(Nc1nnc(Cc2ccccc2)s1)c1cnccn1`, “inactive”.
As to `FC(F)(F)c1cccc(N/N=C/c2ccccc2)c1`, the Potency entry is “inactive”.
Take `CC(C)(C)NC(=O)NC(=O)COC(=O)Cc1ccc(Cl)cc1Cl`: the Potency result was “inactive”.
As for `CCn1cc(C(=O)N2CC(C)CC(C)C2)c(=O)c2cc(S(=O)(=O)N3CCCC3)ccc21` (stereo not drawn), the entry is “inactive”; as for `COc1ccc(C(CC(=O)Nc2ccc(C)cc2)NC(=O)C(F)(F)F)cc1` (stereo not drawn), “inactive”; as for `CC(NC(=S)Nc1ccccc1)C(c1cccs1)N1CCOCC1` (stereo not drawn), “inactive”.
As to `COc1ccc(-c2cc(C(=O)NCCCN3CCCC3=O)c3ccccc3n2)cc1OC`, the Potency entry is “inactive”.
As for `CCC(=O)N(CCc1ccccc1)Cc1cc2cc(C)ccc2[nH]c1=O`, the entry is “inactive”; as for `COc1cc2ccccc2cc1C(=O)Nc1nc(C)c(C(C)=O)s1`, “inactive”.
Then `CN(c1ccccc1)S(=O)(=O)c1ccc(Cl)c(C(=O)OCC(N)=O)c1`, with “inactive”.
`COC(=O)c1ccc2nc(-c3ccc(Cl)cc3)c(Cc3cccc(F)c3)n2c1`: the Potency is 20.6 µM (active).
Then `Nn1c(SCC(=O)Nc2ccc3c(c2)CCC3)nnc1C1CC1`, with “inactive”.
As for `COc1ccc2cc(C(=O)NCC3CCCO3)[nH]c2c1` (stereo not drawn), the entry is “inactive”; as for `O=C(NC1CCCCC1)c1ccc2c(=O)n(CC3CCCO3)c(=O)[nH]c2c1` (stereo not drawn), “inactive”.
As for `CCOc1ccc(S(=O)(=O)NCc2ccc3c(c2)OCO3)cc1C`, the entry is “inactive”; as for `COc1cc(NC(=O)c2cc(-c3ccc(F)cc3OC(C)C)n[nH]2)cc(OC)c1OC`, 14.6 µM (active); as for `COc1cccc(CNC(=O)C2CCCN(c3ncnc4c3nc3n4CCCCC3)C2)c1` (stereo not drawn), 23.1 µM (active).
For `Cc1c(C(=O)N2CCCC2)c(S(=O)(=O)NCC(C)c2ccccc2)c(C)n1C` (stereo not drawn), the Potency entry is “inactive”.
As for `O=C1O/C(=C\c2ccc(O)cc2)C(O)=C1c1ccc(O)cc1`, the entry is “inactive”.
With `CCNC(=O)c1ccc(OCC(=O)Nc2ccc(F)cc2)c(OC)c1`, the Potency result is “inactive”.
Then `COc1ccc(CNC(=O)C(NS(=O)(=O)c2cccc3nsnc23)C(C)C)cc1` (stereo not drawn), with “inactive”.
As for `CCOC(=O)/C=c1\s/c(=C\c2ccc(C#N)cc2)c(=O)n1CC(=O)Nc1cccc(C)c1C`, the figure is 1.3 µM (active); as for `COc1cc(/C=C2/C(=O)NN(c3cccc(Cl)c3)C2=O)cc(Br)c1O`, “inactive”; as for `Cn1cc(S(=O)(=O)Nc2ccc(Cl)cc2Cl)c(=O)n(C)c1=O`, 20.6 µM (active).
As for `COC(=O)c1scc(-c2ccc(C)cc2)c1S(=O)(=O)Nc1cc(Cl)c(OC)cc1OC`, the figure is 13 µM (active).
With `COc1ccc(/C=N\NC(=O)c2sc(N)nc2C)cc1OC`, the Potency result was “inactive”.
As to `O=C(O)CCCCOn1ccnc1`, the Potency entry was “inactive”.
For `COc1ccccc1OCC(=O)O/N=C(\N)c1ccccn1`, the Potency entry is “inactive”.
Take `COCCCC1CCN(C(=O)C2CCC(=O)N(C3CCCCCC3)C2)CC1` (stereo not drawn): the Potency entry is “inactive”.
Then `CCNc1ncc2nc(CCc3ccccc3)c(=O)n(-c3ccc(OC)cc3)c2n1`, with “inactive”.
Regarding `COc1ccc(NC(=O)N(C)C[C@H]2Oc3ccc(NC(=O)C4CC4)cc3C(=O)N([C@H](C)CO)C[C@@H]2C)cc1`, the Potency result is “inactive”.
Then `Cc1cc(C)cc(C(=O)NC2C(=O)N3C(C(=O)O)=C(CSc4nnc(C)s4)CSC23)c1` (stereo not drawn), with “inactive”.
Then `NC1=NC(c2cc(F)cc(F)c2)n2c(nc3ccccc32)N1` (stereo not drawn), with “inactive”; and `CN(C)CCCNC(=S)N1CCC(c2nc3ccccc3[nH]2)CC1`, with “inactive”.
Then `Cc1ccc(-c2cc(C(=O)NC3CCN(Cc4ccccc4)CC3)c3ccccc3n2)cc1`, with 14.6 µM (active).
`COc1ccc(C(=O)n2nc(C)c(Br)c2C)cc1OC`: the Potency entry was “inactive”.
As for `COc1ccc(NC(=O)[C@H](NC(=O)[C@@H]2Cc3ccccc3CN2)c2ccccc2)cc1`, the entry is “inactive”; as for `Oc1ccc(N=Nc2nccs2)c(O)c1`, 10.3 µM (active).
As for `O=[N+]([O-])c1ccc2nc(-c3ccccn3)[nH]c2c1`, the figure is 0.651 µM (active); as for `Cc1ccc(CSCC(=O)N(C)CC(=O)Nc2cccc(F)c2)cc1`, “inactive”; as for `CCC(=O)Nc1ccc(C(=O)Nc2ccc3c(c2)C(=O)N(CC2CCCO2)C3=O)cc1` (stereo not drawn), “inactive”.
As for `Cc1ccccc1CN1C(=O)CSCC1(C)C(=O)Nc1c(C)cccc1C` (stereo not drawn), the entry is “inactive”; as for `COc1ccc(C(C#N)=C2C=CC(=NO)c3ccccc32)cc1`, 1.3 µM (active); as for `c1ccc2c(CNn3cnnc3)cccc2c1`, “inactive”.
In the case of `COc1ccc(S(=O)(=O)Nc2ccc3c(c2)OCO3)cc1Cl`, the Potency entry is “inactive”.
As for `Cc1ccc(C(C[N+](=O)[O-])c2c(C)cc3ccccn23)cc1` (stereo not drawn), the figure is 10.3 µM (active).
As for `O=C(COC(=O)c1ccccc1)Nc1cccc(S(=O)(=O)N2CCOCC2)c1`, the entry is “inactive”; as for `C=CCCC(=O)N1C[C@H]2CON(C)[C@H]2C[C@H]1c1cccc(Nc2ccccc2)c1`, “inactive”; as for `CCN(C(=O)CSc1cccc[n+]1[O-])c1ccccc1`, “inactive”.
As for `C[C@H](CO)N1C[C@H](C)[C@@H](CN(C)S(=O)(=O)c2ccc(F)cc2)OCc2cnnn2CCCC1=O`, the entry is “inactive”.
Take `Cc1nc2sc(C)c(C)n2c(=O)c1S(=O)(=O)NCCc1ccc(Cl)cc1`: the Potency result was “inactive”.
For the compound `CCC(=O)N1CCc2cc(Br)cc(S(=O)(=O)CCC(=O)N3CCN(c4ccc(F)cc4)CC3)c21`, the Potency is 20.6 µM (active).
Then `O=[N+]([O-])c1ccc(Oc2ccc(F)cc2Br)c2ccncc12`, with 18.4 µM (active); and `CC(=O)O[C@]1(C(C)=O)CC[C@H]2[C@@H]3C=C(C)C4=CC(=O)CC[C@]4(C)[C@H]3CC[C@@]21C`, with “inactive”; and `CCOc1ccc(NC(=O)CSc2nncn2C)cc1`, with “inactive”.
For the compound `CC1CCCN(C(=O)Cn2c(=O)oc3cc(S(=O)(=O)N4CCCCC4C)ccc32)C1` (stereo not drawn), the Potency entry is “inactive”.
For the compound `C#CCOCCOCCOCCNc1nc(N2CCN(C(=O)Cn3cc(CCO)nn3)CC2)nc(N2CCN(C(=O)Cn3cc(CCCN=C(N)N)nn3)CC2)n1`, the Potency entry is “inactive”.
As for `CC(C)[C@H](NC(=O)OCc1ccccc1)C(=O)OCc1ccccc1`, the entry is “inactive”; as for `COc1ccc(CNC(=O)[C@H](Cc2c[nH]c3ccccc23)NC(C)=O)cc1OC`, “inactive”; as for `CCc1ccc(NC(=O)NC(C)c2ccc3c(c2)OCO3)cc1` (stereo not drawn), “inactive”.
Then `CC(=O)N(O)CCCCCNC(=O)CCC(=O)N(O)CCCCCNC(=O)CCC(=O)N(O)CCCCCNC(=O)CCC(=O)O`, with “inactive”; and `Cc1ccc(-n2c(C)nnc2SCC(=O)NC2CC2)cc1`, with “inactive”.
As for `Cc1ccc2nc(SCC(=O)N3CC(C)OC(C)C3)nc(=O)n2c1` (stereo not drawn), the entry is “inactive”; as for `CC(OC(=O)c1cc2ccccc2[nH]1)C(=O)N(C)c1ccccc1` (stereo not drawn), “inactive”.
As to `CCn1c(CC(=O)Nc2ccccc2)nnc1SCC(=O)N1CCOCC1`, the Potency entry was “inactive”.
In the case of `Cc1nn(C(C)CC(=O)O)c(C)c1C` (stereo not drawn), the Potency result is “inactive”.
Then `C=C1CCN([C@H](C(=O)NCc2cc(OC)c(OC)c(OC)c2)C(C)C)S(=O)(=O)c2ccccc21`, with “inactive”.
Turning to `CCOc1cc(NC(=S)NCCCOC)c(OCC)cc1NC(=O)c1ccco1`, the Potency entry was “inactive”.
As for `CC(=O)Nc1nc(N(C)C)nc(N(C)C)n1`, the entry is “inactive”; as for `COc1ccc(-c2ccc(C(=O)NC(C)C)c3occc23)c(C)c1`, 14.6 µM (active); as for `Cc1nnsc1C(=O)N/N=C/c1ccccc1Cl`, “inactive”.
As for `C/C(CCc1ccccc1)=N\NC(=O)c1ccc(CN2CCOCC2)cc1`, the entry is “inactive”; as for `O=C(NCCc1ccccc1Cl)C1CCC(=O)N(CCCc2ccccc2)C1` (stereo not drawn), “inactive”.
Take `CC(C)CCn1c(CN(C)Cc2ccccc2)nc2c1c(=O)n(C)c(=O)n2C`: the Potency was 6.51 µM (active).
As for `CCCNC(=O)NC(=O)COC(=O)CC(NC(N)=O)c1ccc(Cl)cc1` (stereo not drawn), the entry is “inactive”; as for `CCOc1ccc(N2CC(C(=O)NCCN3C(=O)S/C(=C\c4cccnc4)C3=O)CC2=O)cc1` (stereo not drawn), “inactive”.
